# Sa RN4220 lethal: growth inhibition of S. aureus RN4220, primary screen, OD600 | 16 h | inhibition, % (concentration not given with the values) | 330,000 compounds, 0.33% hits | AID 1259311, 2017; in the data active = inhibition above about 85%
# PfHsp40 yeast: rescue of yeast from PfHsp40 toxicity, primary screen, S. cerevisiae, ATP luminescence; S. cerevisiae expressing PfHsp40, growth rescue; growth rescue, % at 12.5 µM; 340,000 compounds, 0.68% hits; AID 504582, 2011; in the data active = growth rescue above about 28%, passing the limit was not always enough;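 also: yeast W303a lacking pdr1 and pdr3 grown in galactose medium; growth measured after three days at 30 °C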
# CCHFV vOTU inh: CCHFV vOTU protease inhibitors, primary screen, biochemical, Pep-AMC substrate, fluorescence; 370,000 compounds, 0.55% hits; AID 651958, 2012; Crimean-Congo hemorrhagic fever virus L polyprotein viral ovarian tumor (vOTU) protease …; inhibition, % at 11.5 µM; in the data active = inhibition above about 30%
# Vc quorum ag-1: inducers of Vibrio cholerae quorum light production without autoinducers, primary screen, BH1578 luxS cqsA deficient, single point; V. cholerae BH1578 lux reporter, luminescence, 6 h; activation, % at 18.7 µM; 350,000 compounds, 0.16% hits; in the data active = activation mostly above about 9.7%, no sharp cut-off
# ugtP null kill: growth inhibition of ugtP-null S. aureus, primary screen, RN4220 ugtP deletion, OD600; 16 h; growth inhibition, % (concentration not given with the values); 330,000 compounds, 0.54% hits; AID 1259309, 2017; in the data active = growth inhibition above about 68%
# Mtb hypoxia rep: PubChem AID 1159583; M. tuberculosis hypoxia-regulated fluorescent reporter, fluorescence; fluorescence inhibition, % (test concentration not listed); 300,000 compounds, 0.1% hits; in the data active = fluorescence inhibition mostly above about 23%, no sharp cut-off; inactive = mostly below about 17%
# Vc quorum ag-2: V. cholerae lux activation without autoinducers – BH1578 luxS cqsA deficient, cherry-pick, plate reader, dose response. shares compounds with Vc quorum ag-1. V. cholerae BH1578 lux reporter, luminescence, 6 h. activation, % at 50 µM. 620 tested, under 10 active. AID 602243, 2012; call rule not given here
# HeLa tox: HeLa cell cytotoxicity, dose response, cytotoxicity control, 24 h, dry powder. HeLa viability, CellTiter-Glo ATP luminescence. activity change, negative = cytotoxicity, % at 35 µM. shares compounds with Vc quorum ag-1. AID 624140, 2012. 25 tested, under 10 active;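 active = signal drop with fitted half-maximal concentration at or below twice the highest valid dose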
# Hits are given with their value; 0 = inactive; - = no result given; + = active, no number. The list is not random: actives were taken first. Their share in the collection is about 1.7%.
SMILES,Sa RN4220 lethal,PfHsp40 yeast,CCHFV vOTU inh,Vc quorum ag-1,ugtP null kill,Mtb hypoxia rep,Vc quorum ag-2,others
Cc1cccc(NC(=O)CSc2nc(=O)n(CCN3CCOCC3)c3c2CCCC3)c1C,0,0,0,0,0,0,0,
Cc1ccc2c(c1)C1C(CO2)C(c2ccccc2)[C@]2(C)C(=O)Nc3ccc(F)cc3C(=O)N12 (stereo not given in full),0,-,-,-,0,0,-,
Cc1ccc(C=NNc2ccc(F)cc2)s1,0,-,-,-,0,0,-,
O=C(Cc1ccc(F)cc1)NN=Cc1ccncc1,0,-,-,-,0,0,-,
COc1ccc(OC)c(NC(=O)Nc2cccc(Cn3cccn3)c2)c1,0,0,0,0,0,0,0,
CCn1c2ccccc2c2cc(CNCCCN3CCOCC3)ccc21,0,0,0,0,0,0,-,
CCOc1ccccc1N(CC(=O)Nc1ccc2c(c1)OCCO2)S(C)(=O)=O,0,0,0,0,0,-,0,
N#CC(=NNc1ccc([N+](=O)[O-])cc1)C(=N)N1CCOCC1,0,-,-,-,0,0,-,
CC1CCC(=O)N(C(CC#N)Cc2ccccc2)CC1 (stereo not given),0,-,-,-,0,0,-,
CCC(=O)N(CC)c1nc(-c2cc(OC)ccc2OC)cs1,0,0,0,15.4,0,0,0,
CCCCNC1=CC(=O)C(NCCCC)=CC1=O,0,0,0,0,0,0,-,
COc1ccccc1C(=O)NN=C(C)CC(=O)Nc1ccccc1NC(C)=O,0,-,-,-,0,0,-,
CSc1ccc(C=C(NC(=O)c2ccc(C)cc2)C(=O)Nc2cccc(C)c2)cc1,0,-,-,-,0,0,-,
CC(=NNc1cc(N2CCOCC2)nc(C)n1)c1ccc(F)cc1,0,-,-,-,0,0,-,
Cc1occc1-c1nnc(SCC(=O)NCc2cccs2)n1-c1ccc(F)cc1,0,0,0,0,0,-,0,
CCOc1ccc2cc(C#N)c(SCC(=O)N3CCC(C)CC3)nc2c1,0,0,0,0,0,0,0,
COc1ccc2c(c1)Cc1sc(NC(=O)c3cccnc3)nc1-2,0,0,0,0,0,0,-,
CCOc1ccc(Nc2ccc3nonc3c2[N+](=O)[O-])cc1,0,0,0,+,0,0,0,HeLa tox=0
COc1ccc(NC(=S)Nc2cc(C)[nH]n2)cc1Cl,0,0,0,0,0,-,-,
Cc1ccc(C)c(-n2c(Cc3cccs3)n[nH]c2=S)c1,0,0,0,0,0,0,0,
CCNC(=S)NN=Cc1cc(C)ccc1C,0,-,-,-,0,0,-,
Nc1nnc(SCC(=O)Nc2ccc3c(c2)OCCO3)s1,0,0,0,0,0,0,0,
CCOC(=O)CC1C(=O)NCCN1Cc1cccc(OC)c1 (stereo not given),0,0,0,0,0,0,-,
COc1ccc(C(=O)COC(=O)CNC(=O)c2ccc(Cl)cc2Cl)c(OC)c1,0,0,0,0,0,0,0,
C[C@]12CC[C@H](O)CC1=CCC1C2CC[C@@]2(C)C1CC[C@@H]2OCc1ccccc1 (stereo not given in full),0,0,0,0,0,0,-,
SMILES,Sa RN4220 lethal,PfHsp40 yeast,CCHFV vOTU inh,Vc quorum ag-1,ugtP null kill,Mtb hypoxia rep,Vc quorum ag-2,others
CCN(CC)S(=O)(=O)c1cccc(C(=O)OCC(=O)C23CC4CC(CC(C4)C2)C3)c1,0,0,0,0,0,0,0,
COc1ccc(NC(=O)CCS(=O)(=O)c2ccc3c(c2)CCCN3C(C)=O)cc1Cl,0,0,0,16.7,0,0,0,
COC(=O)CN1CCN(C(c2ccccc2)c2ccccc2)CC1,0,0,0,0,0,0,-,
O=C1c2cccnc2-c2ncccc21,0,0,0,0,0,0,-,
COCCNC(=O)CN1CCN(C(c2ccccc2)c2ccccc2)CC1,0,0,0,0,0,0,0,
Cc1ncc(S(=O)(=O)c2ccccc2)c(-c2ccc(Cl)cc2Cl)n1,0,0,0,16.7,0,0,0,
Cc1ccccc1/C=C/C(=O)c1ccc([N+](=O)[O-])o1,-,-,0,-,-,-,-,
Cc1ccc(NS(=O)(=O)c2ccc(NN=Cc3ccccc3OCC(=O)O)c([N+](=O)[O-])c2)c(C)c1,0,-,-,-,0,0,-,
O=C(Nc1nnc(-c2ccc(Br)cc2)o1)c1cccc(N2C(=O)CCC2=O)c1,0,0,0,0,0,0,0,
O=C(Nc1nc(-c2ccccn2)cs1)C1CC1,0,0,0,0,0,0,-,
CS(=O)(=O)c1ccc(S(=O)CC(=O)Oc2ccc(Cl)cc2)c([N+](=O)[O-])c1 (stereo not given),0,-,-,-,0,0,-,
O=C(O)CCC(=NNC(=O)c1ccncc1)c1ccccc1,0,-,-,-,0,0,-,
COc1ccc(NC(=O)COC(=O)c2ccc(N3CCCC3=O)cc2)cc1,0,0,0,0,0,0,-,
COc1ccc(-c2nnn(CC#N)n2)cc1OC,0,0,0,0,0,-,-,
O=C(NNc1ccccc1)c1ccccc1,0,0,0,0,0,0,-,
Nc1cccc(C(=O)NN=Cc2ccsc2)c1,0,-,-,-,0,0,-,
COc1ccccc1CN(Cc1cc2cc(C)cc(C)c2[nH]c1=O)Cc1nnnn1CC1CCCO1 (stereo not given),0,0,0,0,0,0,-,
S=c1[nH]nc(Cc2cccs2)n1-c1ccccc1Cl,0,0,0,0,0,0,-,
COc1ccc(C2CC=C(C(=O)O)C(c3ccc(Cl)cc3)N2S(=O)(=O)c2ccccc2C)cc1 (stereo not given),0,-,-,-,0,0,-,
Cc1ccccc1OCC(=O)OCC(=O)N1CCCc2ccccc21,0,0,0,0,0,0,0,
C=CCn1c(=O)c(C(=O)NC(C)c2ccccc2)c(O)c2ccccc21 (stereo not given),0,0,0,450.8,0,0,0,
COc1ccc(-n2c(COc3ccccc3)nnc2SCc2ccc(C#N)cc2)cc1,0,0,0,0,0,0,0,
Cc1ccc(N2C(=O)C3C(C2=O)C2c4ccccc4C=CN2C3C(=O)c2ccco2)cc1 (stereo not given),0,-,-,-,0,0,-,
CCCc1cc(=O)n2[nH]cc(-c3ccc(Cl)cc3)c2n1,99.2,0,0,41.2,98.6,0,0,
O=C(COC(=O)C1CCC1)Nc1ccc(Oc2ccccc2)cc1,0,0,0,0,0,0,0,
O=c1c2cc(Br)ccc2nc(-c2cccc(C(F)(F)F)c2)n1O,0,0,0,17.9,0,-,0,
CC(NC(=O)CN1CCN(c2ccccc2F)CC1)c1ccccc1 (stereo not given),0,0,0,0,0,0,0,
COc1ccc(CN(C(=O)CON=Cc2ccccc2)c2ccccc2C(=O)O)cc1,0,-,-,-,0,0,-,
O=C(O)C1CCN(S(=O)(=O)c2ccc3c(c2)OCCCO3)CC1,0,0,0,0,0,0,-,

# Bioassay records deposited in PubChem BioAssay by several laboratories.
